# Most compounds without a hit are left out; they make up all but 7.9% or so of the library.
# SW480 rereplic: inducers of DNA re-replication in SW480 colon cancer cells; AID 624297; Potency, µM (top dose mostly 46.1 µM), hits mostly activators; SW480 DNA re-replication, Hoechst DNA content imaging, 48 h; 1.8% of 340,000 active; further: nearly all actives have a fitted effect of over 55% in size
#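 Readout is total intensity of Hoechst-stained nuclei, excited at 405 nm and collected at 500-530 nm. Compound treatment lasted 48 hr at 37 C in 5% CO2 before staining.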
# MCF10A rereplic: inducers of DNA re-replication in MCF 10A breast cells. Potency, µM (series often up to 46.1 µM), actives largely listed as activators. 2.9% of 350,000 active. MCF 10A DNA re-replication, Hoechst nuclear intensity, 48 h. AID 624296; further: nearly all actives have a fitted effect of over 50% in size
# KB-V1 cytotox: KB-V1 MDR subline cytotoxicity; 3.4% of 400,000 active; Potency, µM (highest dose often 46.1 µM), hits mostly cytotoxic; AID 1347076; KB-V1 MDR cells viability, CellTiter-Glo, 72 h; further: nearly all actives have a fitted effect of over 60% in size
#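 In this primary screen, KB-V1 cells overexpressing P-gp are incubated with library compounds (lowest to highest concentration) for 72 h at 37 degrees C before a luminescent ATP viability read.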
# KB-3-1 tox: kills parental KB-3-1 adenocarcinoma cells; KB-3-1 viability, CellTiter-Glo ATP luminescence, 72 h; Potency, µM (titrated, usually from 46.1 µM), hits mostly cytotoxic; 1.4% of 400,000 active; AID 1347075; further: nearly all actives have a fitted effect of over 60% in size
#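 Here the drug-naive KB-3-1 line serves as comparator for MDR sub-line selectivity; cells received compound titrations, 72 h at 37 °C, then CellTiter-Glo readout.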
# HT1080 IDH1KD tx: kills HT-1080 cells with IDH1 knockdown; HT-1080 IDH1 knockdown viability, ATP luminescence, 48 h; Potency, µM (titrated, usually from 46.1 µM), hits mostly cytotoxic; 2% of 360,000 active; AID 686971
#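 In this qHTS, HT-1080 cells depleted of IDH1 are exposed for 48 h at 37 °C to compound titrations. Toxicity is scored from CellTiter-Glo luminescence, with DMSO as full viability and medium alone as none.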
# HT1080-NT tox: kills 2HG-producing HT-1080-NT fibrosarcoma cells; HT-1080-NT fibrosarcoma viability, CellTiter-Glo ATP luminescence, 48 h; Potency, µM (highest dose often 46.1 µM), hits mostly cytotoxic; 1.6% of 360,000 active; AID 686970;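 further: NT is the 2HG producing partner of a matched IDH1 knockdown line; nearly all actives have a fitted effect of over 55% in size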
#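 Viability by CellTiter-Glo luminescence after 48 h compound exposure at 37C of HT-1080-NT cells (750/well, RPMI, 5% FBS). % activity scaled between DMSO wells and medium-only wells, then curve-fitted and categorized by curve class.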
# Hits are given with their value; - = inactive; ? = inconclusive; . = no result given. The call rests on the fitted dose curve; in most records, active means well fitted curve in the direction sought with a large enough effect; inconclusive means small, poorly fitted or top-dose-only effect, or another doubt; inactive means no such curve, though single readings can be large; an effect the other way counts as inactive or inconclusive.
SMILES,SW480 rereplic,MCF10A rereplic,KB-V1 cytotox,KB-3-1 tox,HT1080 IDH1KD tx,HT1080-NT tox
Cc1ccc(/C=C2\SC(N3CCCCC3)=NC2=O)cc1,-,-,-,-,-,-
Cc1cc(C(=O)N2CCCC(CO)(Cc3ccc(F)cc3F)C2)nn1C (stereo unspecified),.,.,-,-,-,-
N#CC1=C(N)Oc2cc(N)ccc2C1c1cccc(Br)c1 (stereo unspecified),?,1.64µM,?,8.2µM,?,?
Cc1ccc2oc(=O)c3cc(C(=O)N4CCN(c5ccccc5F)CC4)sc3c2c1,.,.,-,-,.,.
CCc1ccc(NC(=O)c2cnn3c(C)cc(C)nc23)cc1,.,.,?,-,.,.
O=C(O)CC1Cc2ccccc2C1C(=O)O (stereo unspecified),-,-,-,-,-,-
Cc1ccc(Cn2c(=O)c3ccccc3n3c(-c4cccc(O)c4)nnc23)cc1,.,.,-,-,.,.
Cc1ccc(NC(=O)c2ccc(S(=O)(=O)NCc3ccco3)cc2)nc1,20.6µM,?,?,20.6µM,?,-
COC(=O)Cc1[nH]n(-c2nc3ccccc3s2)c(=O)c1C(C)=O,-,-,-,-,-,-
Clc1ccc(CNc2nc(CN3CCOCC3)nc3scc(-c4ccccc4)c23)cc1,-,13µM,21µM,?,-,-
CCOCCCNC(=S)Nc1ccc2nc(N3CCCC3)cc(C)c2c1,-,-,7.3µM,-,-,-
Cc1cc(NC(=O)c2ccccc2Cl)ccc1NC(=O)c1ccccc1Cl,-,-,-,-,-,-
COc1ccccc1-c1ccc([C@@H]2C[C@H]3[C@H](CON3C)CN2C(=O)c2ccc(-c3ccccc3)cc2)cc1,.,.,-,-,-,-
Nc1c(Cl)ncnc1N/N=C/c1ccnc2ccccc12,-,-,?,-,-,-
O=C(Nc1cccc(NC(=O)c2ccc([N+](=O)[O-])o2)c1)c1ccco1,4.1µM,2.3µM,?,?,10µM,18µM
CN(Cc1ccccc1)C(=O)c1cccnc1,-,-,-,-,-,-
CCc1ccc(C(O)(CNCc2ccccc2)c2ccccc2)cc1 (stereo unspecified),?,?,-,-,-,-
COc1ccc(NC(=O)C2Cc3ccccc3O/C2=N\O)cc1 (stereo unspecified),-,-,-,-,-,-
Cc1ccc(NC(=O)c2cc(S(=O)(=O)N3CCOCC3)c(Br)s2)cc1,-,-,23.1µM,?,?,-
CN(C)c1cc[n+](CC(=O)Nc2ccc(Cl)c([N+](=O)[O-])c2)cc1,-,?,-,6.51µM,?,-
CCCCCCCCC/C(=N\O)c1ccccn1,?,14.6µM,-,?,?,-
O=C(CSc1nc2ncc(Cl)cc2[nH]1)Nc1ccccc1-c1ccccc1,?,?,-,-,?,?
O=[N+]([O-])c1ccc2nc(-c3ccc(Cl)cc3)n(OCc3ccccc3)c2c1,-,-,-,-,-,-
CC(=O)n1cc([C@@H]2C=C(C(=O)NCc3ccccc3)O[C@H](OCc3ccc(CO)cc3)C2)c2ccccc21,-,13µM,-,-,-,-
CCN(Cc1ccc2c(c1)OCCO2)C(=O)CN1C(=O)NC2(CCCCC2)C1=O,-,-,18.4µM,-,-,-
SMILES,SW480 rereplic,MCF10A rereplic,KB-V1 cytotox,KB-3-1 tox,HT1080 IDH1KD tx,HT1080-NT tox
CCCCCc1c(-c2cccc(OC)c2)ncn1CCc1ccccc1OC,.,.,16µM,?,?,21µM
CC(NC(=O)CSc1nnnn1C1CC1)c1ccccc1Br (stereo unspecified),-,-,-,-,-,-
Clc1cccc(Cl)c1COn1nnc2ccccc21,?,?,?,-,?,?
O=C(Nc1nc(-c2cccs2)cs1)c1ccc(Cl)cc1,-,?,21µM,?,?,?
COc1ccc2cc(C(=O)NCc3ccco3)c(=O)oc2c1,-,-,-,-,-,-
CCCCOc1ccc(CSC2=NCCN2)cc1[N+](=O)[O-],?,21µM,?,?,-,?
O=[N+]([O-])c1ccc(/C=C/c2cc(Cl)nc3ccccc23)cc1,.,.,-,?,.,.
CN1CCN(CCCNC(=O)c2ccc(/C=C3/Sc4ccccc4N(Cc4cccc(Cl)c4)C3=O)cc2)CC1,?,?,?,-,-,-

# Screening results deposited in PubChem by National Center for Advancing Translational Sciences (NCATS).
